From PubChem BioAssay
TRHR enhancer: qHTS for Small Molecule Agonists and Allosteric Enhancers of Human TRH Receptor: Primary Screen for Enhancers | Thyrotropin-releasing hormone receptor (Homo sapiens), P34981 | TRHR cells, fluo-8 calcium fluorescence, EC20 TRH enhancement | enhancement, % at 2 µM | actives 0.66% (n = 360,000); in the data active = enhancement above about 30%
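TRHR-expressing cells loaded with fluo-8 calcium dye were read kinetically (ex 480/em 530) during compound addition, then stimulated with an EC20 of TRH (10 nM final). Enhancement of the Gq-mediated intracellular calcium response was scored.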
TRHR ag: qHTS for Small Molecule Agonists and Allosteric Enhancers of Human TRH Receptor: Primary Screen for Agonists | activation, % at 2 µM | TRHR cells, calcium flux fluo-8, FDSS agonist mode | actives 0.18% (n = 360,000)
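TRHR-expressing cells loaded with fluo-8 calcium dye; 23 nL library compound pin-transferred, kinetic FDSS fluorescence (Ex 480/Em 530) recorded about 180 s for agonist-induced calcium release, before a 10 nM TRH EC20 addition for potentiator mode.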
D1 PAM: Potentiators of Human D1 Dopamine Receptor: qHTS; D(1A) dopamine receptor (Homo sapiens), P21728; HEK293 TREx D1 cells, calcium flux, dopamine EC20 potentiation; potentiation, % at 10 µM; actives 0.036% (n = 360,000); AID 504651, 2011; in the data active = potentiation above about 30%
Target sequence (P21728 whole entry, looked up): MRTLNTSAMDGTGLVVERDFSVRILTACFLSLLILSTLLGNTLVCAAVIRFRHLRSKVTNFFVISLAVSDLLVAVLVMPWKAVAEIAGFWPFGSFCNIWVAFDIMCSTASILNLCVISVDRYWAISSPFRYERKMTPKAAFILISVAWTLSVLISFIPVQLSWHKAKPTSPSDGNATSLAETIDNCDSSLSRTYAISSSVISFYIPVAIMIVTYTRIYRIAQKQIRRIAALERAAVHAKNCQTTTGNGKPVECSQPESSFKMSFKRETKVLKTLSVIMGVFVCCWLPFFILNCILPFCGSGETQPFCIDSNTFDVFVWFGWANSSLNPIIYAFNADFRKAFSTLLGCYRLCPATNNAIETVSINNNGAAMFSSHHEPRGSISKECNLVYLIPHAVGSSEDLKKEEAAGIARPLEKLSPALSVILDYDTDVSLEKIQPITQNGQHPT
D1 ag: Allosteric Agonists of the Human D1 Dopamine Receptor: qHTS; D(1A) dopamine receptor (Homo sapiens), P21728; HEK293 T-REx D1 cells, calcium flux, agonist mode; activation, % at 2 µM; actives 1% (n = 360,000); AID 504660, 2011
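Inducible HEK293 T-REx D1 cells, force-coupled to calcium signalling, were plated at 4000 cells/well with tetracycline and held overnight at 30 C. After no-wash calcium dye loading, compound-evoked calcium rise over 180 s flagged agonists.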
USP1 inh: Inhibitors of USP1/UAF1: Primary Screen; Potency, µM (doses to about 57.1 µM), most hits filed as inhibitors; recombinant USP1/UAF1, Ub-Rhodamine cleavage fluorescence; actives 0.23% (n = 390,000); AID 743255, 2014; Ubiquitin carboxyl-terminal hydrolase 1 (Homo sapiens), O94782; active = well fitted inhibition curve with a large enough effect; inconclusive = small, poorly fitted or top-dose-only effect; inactive = no such curve, though single readings can be large or run the other way; note: nearly all actives have a fitted effect of over 60% in size
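In this screen, compounds sit with the deubiquitinase complex (1nM) for 15 min at room temperature before Ub-Rho is added at 150nM final. Fluorescence rise is then followed for 6 reads every 60 seconds.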
D1 antagonist: Antagonist of Human D 1 Dopamine Receptor: qHTS | HEK293 TREx D1 cells, calcium flux, dopamine EC80; stronger effect = lower value | activity change, negative = inhibition, % at 10 µM | actives 3.2% (n = 360,000) | AID 504652, 2011; in the data active = activity change below about -30%
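Tetracycline-induced HEK293 Trex D1 cells, force-coupled to calcium, dye-loaded; compounds added and read 180 s, then EC80 dopamine added and calcium flux tracked kinetically another 180 s.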
Large screens that a line does not name were inactive; ! = a repeat was not active. Sampled rows, rich in hits. Any-hit rate of the full collection: about 4.4%. Cut-off read from the data, not from the text of the source, unless noted: active = activation above about 30%; inactive = the rest.

O=C1C(Cl)=C(NCCCO)C(=O)c2ccccc21	USP1 inh inconclusive
CCCCn1cc(S(=O)(=O)c2ccc(C)cc2)c(=O)c2cc(F)c(N3CCCCC3)cc21	D1 ag 71
CC1(C)Oc2ccc(C(=O)NN)cc2NC1=O	D1 antagonist -38
CCOc1ccc(CNC(=O)CCCn2c(=O)c3cccn3c3cccnc32)cc1	none
CCCCn1nc2cc(C(=O)NCCc3cccs3)ccc2c1OCC	USP1 inh inconclusive, D1 antagonist -67.2
Cc1sc(NC(=O)c2sc3nc4c(C)cccc4cc3c2N)c(C#N)c1C	D1 ag 55.1
CC1=CC(c2ccccc2)n2nnnc2N1 (configuration not stated)	D1 antagonist -34.8
O=C(Cn1cc(SCc2ccc(F)cc2)c2ccccc21)N1CCCC1	D1 antagonist -30.1
Cc1ccccc1NC(=O)c1cc2c(-c3ccccc3)nn(-c3ccccc3)c2s1	none
Cc1ccc(-c2nnc(Nc3ccc(Br)cc3)c3ccccc23)cc1S(=O)(=O)N1CCCCC1	none
Cc1ccccc1NC(=O)c1c(C)oc2ccc(O)c(CN3CCCCCC3)c12	none
Cc1ccc(C)c(CN2C(=O)c3ccccc3S(=O)(=O)c3ccc(C(=O)NCCCN4CCCC(C)C4)cc32)c1 (configuration not stated)	none
COc1cc(OC)c(OC)cc1CN1CCN(Cc2ccco2)CC1	D1 antagonist -33
Cc1cc(C)c(NC(=O)CSC2=Nc3ccccc3C3=NC(CC(=O)NCc4cccs4)C(=O)N23)c(C)c1 (configuration not stated)	none
O=S(=O)(c1cc(Br)c(Br)s1)N1CCN(c2ccccc2)CC1	none
O=[N+]([O-])c1ccc(Nc2ccc3ccccc3c2)nc1	D1 antagonist -34.4
COc1cccc(NC(=O)c2cnc(SCC(=O)N3CCOCC3)n(C)c2=O)c1	none (no result: D1 antagonist)
Cc1ccc(Cl)cc1NC(=S)N(CCCN1CCOCC1)Cc1ccccn1	D1 antagonist -74
CN1CCC/C1=C/C=C1\SC(=S)NC1=O	TRHR ag 47.7, D1 ag 80.9, USP1 inh 25.1µM
O=C(O)CCC(=O)Nc1cccc(-c2csc(-c3ccccc3)n2)c1	D1 antagonist -34
Nc1nonc1-n1nnc(C(=O)N/N=C/c2ccoc2)c1-c1ccccc1	D1 ag 35.4
Cc1nn2c(=O)cc(COC(=O)c3ccc(NC(=O)C4CCCCC4)cc3)nc2s1	USP1 inh inconclusive
Cc1cc2nc3c(=O)n(C4CCCCC4)c(=O)[nH]c3nc2cc1N	TRHR ag 119.2, D1 ag 213.2, USP1 inh inconclusive
COc1ccc(Nc2c3c(nc4ccc(NC(=O)c5ccc(F)cc5)cc24)CCCC3)cc1OC	TRHR enhancer 42
CC(C)(C)OC(=O)NCC(=O)NNC(=O)c1nc2ccccc2[nH]1	none (no result: USP1 inh)
COC(=O)C1=C(N)Oc2cc(C)n(C)c(=O)c2C1c1ccc(Cl)c(Cl)c1 (configuration not stated)	D1 antagonist -33.0
CC(=O)c1cccc(N=Nc2c(-c3ccccc3)[nH]n(-c3ccccc3)c2=O)c1	USP1 inh inconclusive, D1 antagonist -30.7
CCCc1ccc(C(=O)NC(=O)c2ccccc2O)cc1	D1 antagonist -64
COc1ccc(-c2nc(C(=O)Nc3cccc(C(C)=O)c3)nn2-c2ccccc2Cl)cc1	none
CC(C)N1CCN(Cc2cccn2-c2cccnc2)CC1CCO (configuration not stated)	none
COc1ccc(NS(=O)(=O)c2ccc(-c3coc(C)n3)cc2)c(OC)c1	D1 antagonist -32.6
O=C(NCc1ccccc1)c1nc[nH]c1C(=O)NCc1ccccc1	TRHR enhancer 33
Cc1nc(NCCc2ccccc2)c2nnn(Cc3ccccc3Cl)c2n1	none
Nc1ncc(S(=O)(=O)NCc2ccccc2)cn1	none
CCOc1ccc(-n2cc(-c3ccccc3)c3c(=O)[nH]cnc32)cc1	D1 antagonist -68
O=C(c1cc(-c2ccc(Cl)cc2)on1)N(Cc1cccc(F)c1)Cc1ccco1	D1 ag 33
COc1ccc(C(=O)c2ccc(Br)cc2)c2ccccc12	D1 antagonist -40
Cn1c(-c2ccc(F)cc2)cnc1NCc1ccccc1	none
CCOC(=O)Cn1c(=O)n(-c2ccccc2OC)c2nc(-c3ccccc3C)nc(C(N)=O)c21	none
COc1ccc(C)cc1NC(=O)Cn1c(=O)ccc2cc(S(=O)(=O)N3CCC(C)CC3)ccc21	none
Cc1ccc(N2CCn3c2nc2c3c(=O)n(C/C=C/c3ccccc3)c(=O)n2C)cc1C	none
O=C(c1ccccc1)C1CCN(C(=O)c2ccco2)CC1	D1 PAM 59
CCOCCCN(C(=O)Nc1ccc(Cl)cc1)C1CCN(C(C)=O)CC1	D1 antagonist -30
CCOC(=O)c1nn(-c2ccc(OC)cc2)c(=O)c2c(NC(=O)Cc3ccccc3)scc12	none (no result: USP1 inh)
O=c1[nH]c(=O)n(Cc2ccccc2)c2nc(-c3ccc(C(F)(F)F)cc3)n(CCO)c12	D1 antagonist -31
CCOC(=O)C1CCN(S(=O)(=O)c2cc(-c3onc(C)c3C)ccc2OC)CC1	none
COc1ccccc1CCNC(=O)C(=O)c1cn(CC(=O)N2CCOCC2)c2ccccc12	none
CCOc1ccc(CCNC(=O)c2cnc3c(-c4ccc(F)cc4)c(C)nn3c2C)cc1OCC	none
Cc1ccc(NC(=O)C2CCN(S(=O)(=O)c3ccc(N4CCCC4=O)cc3)CC2)cc1Cl	D1 antagonist -70.9
CCN(CC)C(=O)c1c(-c2ccccc2)oc2ccc(O)cc12	D1 antagonist -31
Cc1ccc(Cl)cc1NC(=O)Cn1c(=O)n(CCC(=O)NCc2ccc3c(c2)OCO3)c(=O)c2sccc21	USP1 inh inconclusive
COc1ccc(-c2[nH]ncc2CN2CCCN(c3ccccc3)CC2)c(F)c1	none
